Among all 220,000 compounds or so, about 800 (0.36%) were called active.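 Rule for the calls: active = inhibition above about 30% (limit read from the data); inactive = the rest.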 What follows is part of a selection rich in actives, with near analogues and random picks from the rest.
target: Eukaryotic translation initiation factor 4E (Mus musculus) + Eukaryotic translation initiation factor 4 gamma 1 (Homo sapiens) (UniProt P63073+Q04637); assay: eIF4E–eIF4G protein interaction inhibitors, primary screen, biochemical, uHTS, TR-FRET, eIF4GI fragment (AID 782); details: TR-FRET eIF4E-eIF4GI(517-606) binding, 2 h; at 21.7 µM; stronger effect = higher value;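 note: 0% = full FRET control wells and 100% = background wells lacking eIF4GI fragment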
Sequence (P63073 whole entry, looked up, the tested form may be a part): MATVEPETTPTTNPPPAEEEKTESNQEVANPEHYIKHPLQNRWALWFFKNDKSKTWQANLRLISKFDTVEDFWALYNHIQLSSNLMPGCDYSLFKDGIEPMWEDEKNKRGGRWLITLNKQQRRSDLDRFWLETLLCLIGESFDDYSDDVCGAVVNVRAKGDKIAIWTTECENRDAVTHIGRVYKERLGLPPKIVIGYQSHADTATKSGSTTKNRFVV
Sequence (Q04637 whole entry, looked up, the tested form may be a part): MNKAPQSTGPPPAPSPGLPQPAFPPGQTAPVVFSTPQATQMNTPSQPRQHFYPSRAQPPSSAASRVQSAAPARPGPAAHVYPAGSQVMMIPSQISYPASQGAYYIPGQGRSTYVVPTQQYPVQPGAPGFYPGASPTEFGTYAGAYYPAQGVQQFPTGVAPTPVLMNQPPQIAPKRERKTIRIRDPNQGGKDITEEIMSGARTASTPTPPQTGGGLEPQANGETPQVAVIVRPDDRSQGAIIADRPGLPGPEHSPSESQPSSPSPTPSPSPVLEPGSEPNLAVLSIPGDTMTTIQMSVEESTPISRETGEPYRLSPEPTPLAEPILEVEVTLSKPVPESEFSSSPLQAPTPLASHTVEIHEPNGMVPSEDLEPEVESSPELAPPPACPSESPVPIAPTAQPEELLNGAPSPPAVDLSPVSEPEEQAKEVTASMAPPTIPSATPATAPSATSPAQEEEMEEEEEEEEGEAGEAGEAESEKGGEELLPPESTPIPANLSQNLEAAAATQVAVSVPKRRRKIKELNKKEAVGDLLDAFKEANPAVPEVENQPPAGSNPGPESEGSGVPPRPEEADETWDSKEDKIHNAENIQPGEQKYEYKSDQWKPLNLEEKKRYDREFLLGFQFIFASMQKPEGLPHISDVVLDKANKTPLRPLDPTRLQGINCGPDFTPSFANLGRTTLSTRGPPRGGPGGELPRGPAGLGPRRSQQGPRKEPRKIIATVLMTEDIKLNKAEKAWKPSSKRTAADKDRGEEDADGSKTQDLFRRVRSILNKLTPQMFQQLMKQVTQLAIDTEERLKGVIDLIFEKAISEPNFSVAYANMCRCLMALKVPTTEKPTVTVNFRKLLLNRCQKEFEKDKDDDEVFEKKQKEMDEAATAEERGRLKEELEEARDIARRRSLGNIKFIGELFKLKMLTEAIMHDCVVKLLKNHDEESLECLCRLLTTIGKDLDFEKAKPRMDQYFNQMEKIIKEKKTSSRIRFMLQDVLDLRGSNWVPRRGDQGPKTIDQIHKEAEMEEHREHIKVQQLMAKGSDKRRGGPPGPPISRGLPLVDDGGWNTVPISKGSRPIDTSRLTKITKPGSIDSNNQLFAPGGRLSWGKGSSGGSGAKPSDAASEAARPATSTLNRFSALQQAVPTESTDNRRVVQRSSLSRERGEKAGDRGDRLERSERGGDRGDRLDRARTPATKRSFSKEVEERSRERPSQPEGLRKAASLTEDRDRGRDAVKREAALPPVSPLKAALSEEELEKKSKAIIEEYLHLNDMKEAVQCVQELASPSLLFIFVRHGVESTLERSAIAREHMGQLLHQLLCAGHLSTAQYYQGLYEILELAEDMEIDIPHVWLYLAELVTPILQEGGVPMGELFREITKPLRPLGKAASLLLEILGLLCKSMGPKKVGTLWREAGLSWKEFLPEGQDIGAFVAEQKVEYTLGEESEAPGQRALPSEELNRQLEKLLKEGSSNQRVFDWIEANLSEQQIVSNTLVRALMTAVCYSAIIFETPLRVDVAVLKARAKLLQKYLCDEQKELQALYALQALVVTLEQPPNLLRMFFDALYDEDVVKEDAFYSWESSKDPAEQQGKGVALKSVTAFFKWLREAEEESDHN

inhibition, inactive:
Cc1c(CN2CCC(CO)(CCOc3ccccc3)CC2)[nH]c2ccc(Cl)cc12 3.73%
C/C=C/C(=O)Nc1nnc(C(C)C)s1 -1.19%
Cc1cc(C(=O)N/N=C/c2ccccc2[N+](=O)[O-])c(C)o1 2.6%
O=C(COC(=O)/C=C/c1ccc(S(=O)(=O)N2CCCCCC2)cc1)NCc1ccccc1Cl 2.41%
CC(C)NC(=S)NN=C1CCCCCCCCCCC1 -4.16%
CCC(C)(C)NC(=O)/C=C/c1cc(OC)c(OC)c(S(=O)(=O)N2CCc3ccccc32)c1 -2.6%
O=C(Nc1ccccc1C(F)(F)F)N1CCCC1c1cccnc1 (stereo not given) 0.48%
Cc1ccc(Nc2ccc(C(N)=O)cc2[N+](=O)[O-])cc1 -0.72%
COc1ccc(NC(=O)COc2ccc(C(=O)OCC(=O)N(C)C3CCS(=O)(=O)C3)cc2OC)cc1 (stereo not given) -0.66%
COC(=O)c1c(C)c(C)nc(N)c1C#N -1.17%
CSc1nc(C)nc(C2CC2)c1C#N -3.41%
FC(F)(F)Oc1ccc(-c2cn3cccnc3n2)cc1 -1.02%
Cc1c(-c2cccc(Cl)c2)nc2ccccc2c1C(=O)OCC(=O)N(C)C1CCS(=O)(=O)C1 (stereo not given) 2.67%
C/C(Cn1nnc2ccccc21)=N\OC(=O)c1cc(F)c(F)cc1Cl -2.84%
Nc1ccc(S(=O)(=O)Nc2nccc(/C=C/c3ccc(Br)s3)n2)cc1 0.68%
CN(c1ccccc1)S(=O)(=O)c1ccc(Cl)c(C(=O)OCC(=O)N2CCOCC2)c1 -1.49%
Cc1ccc(C(=O)NC(=S)Nc2ccccc2C)cc1 -1.48%
COCc1cc(=O)[nH]c(-c2ccc(C(F)(F)F)cc2)n1 -4.61%
Cc1ccc(S(=O)(=O)NC(=O)N2CCCN(Cc3ccc(F)cc3)CC2)cc1 0.62%
Cn1c(CNC(=O)c2ccccc2F)nnc1SCc1ccc(F)cc1 15.6%
CC1(C)C(c2cccs2)=[N+]([O-])C2(CCCCC2=O)N1O (stereo not given) -4.23%
O=C(/C=C\c1ccc2c(c1)OCO2)NC1(C(=O)Nc2ccc3c(c2)OCCO3)CCCCC1 3.6%
CCCCNC(=O)N1CCN(S(C)(=O)=O)CC1 2.45%
CCOC(=O)CNC(=O)/C(=C\c1ccc(F)cc1)NC(=O)c1ccccc1 0.01%
CC(C)=C(NC(=O)c1ccccc1)C(=O)N/N=C(\C)c1ccccc1O 2.96%
Cc1[nH]n(C)c(=O)c1C(=O)c1c(-c2c(Cl)cccc2Cl)noc1C -1.16%
COc1ccc(C(=O)n2nc(-c3ccc(C)cc3)nc2N)cc1OC -7.73%
Oc1ccc(-c2nnc(Nc3ccccc3)c3ccccc23)cc1 -1.27%
Cc1ccc(NC(=S)NC2CCCC2)cc1 1.43%
O=C1Nc2cc(Cl)c(Cl)cc2N(O)N1c1ccccc1Cl 0.39%
O=C(Cc1ccccc1)NCC1OCCc2ccccc21 (stereo not given) -5.93%
COC(=O)[C@@H]1C[C@@]2(O)[C@H](O)[C@H](O)[C@H](O)C[C@H]2N1Cc1ccc(C)s1 -1.88%
S=c1[nH]nc(-c2ccco2)n1/N=C/c1ccccc1 -0.4%
CN(C(=O)Nc1ccc(Cl)cc1)n1cnc2ccccc2c1=O -1.03%
Cc1cc2cc(CNC(=O)c3ccc(S(=O)(=O)N4CCOCC4)cc3)ccc2[nH]1 -23.9%
O=C(NC(Cc1c[nH]c2ccccc12)C(=O)O)/C(=C/c1ccco1)NC(=O)c1ccccc1 (stereo not given) 1.5%
COc1ccccc1OCC(=O)O/N=C(\N)c1ccccn1 4.41%
O=C(Nc1ccc(-c2csc(Nc3cccc(C(F)(F)F)c3)n2)cc1)c1cccc(C(F)(F)F)c1 -4.77%
Cc1cc(Br)ccc1SCC(=O)OCC(=O)NCc1ccc2c(c1)OCO2 2.11%
O=c1cc(O)nc(SCc2ccccc2Cl)[nH]1 -11.7%
CCc1ccc(N(CC(=O)Nc2sc3c(c2C(=O)OC)CCCC3)S(C)(=O)=O)cc1 1.86%
CC1CC1C(=O)OCC(=O)c1c(N)n(C)c(=O)n(C)c1=O (stereo not given) 1.81%
O=C1c2ccccc2C(O)N1Cc1ccccc1 (stereo not given) -4.18%
Cc1ccc(OS(=O)(=O)c2ccc(-c3csc(C)n3)s2)c(C)c1 -1.07%
Clc1ccc(-c2nc3ccccn3c2CN2CCSCC2)cc1 3.32%
COc1ccc(N2CCN(C(=O)/C(C#N)=C/c3ccccc3)CC2)cc1 1.4%
O=C(NNC(=S)NC(=O)c1cn(-c2ccccc2)nc1-c1ccccc1)c1ccncc1 0.17%
CC1=CC2=NC(=O)/C(=C/c3coc4ccccc4c3=O)C(=N)N2O1 -3.42%
Nc1nc(SCc2ccccc2Cl)n[nH]1 -1.58%
CC(C)CNc1ncnc2c1cnn2Cc1ccc(Cl)cc1 -0.57%
CC(=O)Nc1ccc(S(=O)(=O)N(C)c2ccc(OCC(=O)OCC(=O)N3CCCCC3)cc2)cc1 -2.79%
Cc1ccc(NC(=S)NC(NC(=O)Cc2cccc3ccccc23)C(Cl)(Cl)Cl)cc1 (stereo not given) -28%
COc1ccc(OCC(O)CNCCNc2nccc(C(F)(F)F)n2)cc1 (stereo not given) -1.2%
NC(N)=NCCCc1cn(CC(=O)N2CCNCC2)nn1 0.73%
O=S(=O)(Cc1noc(-c2ccc(OC(F)(F)F)cc2)n1)c1ccc(F)cc1 -0.8%
CCn1c(SCC(=O)N/N=C/c2ccccc2OCC(=O)O)nnc1-c1ccc(C(C)(C)C)cc1 -4.63%
C=C(C)C(=O)O[C@H]1C/C(C)=C\C(=O)/C=C(\C)[C@H](O)[C@@H]2OC(=O)C(=C)[C@@H]21 2.79%
CCCCOc1ccc(C(=O)NCC(=O)OCC(=O)N2CCN(S(=O)(=O)c3ccc(C)cc3C)CC2)cc1 11.8%
CCOC(=O)CCCNC(=O)COC(=O)c1cc(Br)c(Br)s1 -0.44%
CCOc1cc(C(=O)OCC(=O)Nc2cccc(C)c2)ccc1OCC(=O)N1CCOCC1 0.63%
COC(=O)c1sc2[nH]c(=S)n(N)c(=O)c2c1C -5.75%
O=C(Nc1ccc(Br)cc1)C1CCC(=O)N1Cc1ccccc1Cl (stereo not given) 7%
COc1ccc(NC2=CC(=S)NC(C)(C)C2)cc1 0.37%
Brc1ccc(-c2noc(-c3ccccc3)n2)o1 3.6%
COC(=O)c1c(C)[nH]c(C)c1-c1ccc([N+](=O)[O-])cc1 5.04%
Oc1c(C(c2ccccn2)N2CCOCC2)ccc2cccnc12 (stereo not given) 5.26%
O=C(NCc1ccccn1)c1ccc2nc(-c3ccco3)c(-c3ccco3)nc2c1 2.59%
CCOC(=O)c1c(NC(=O)CSc2nnc(CNc3ccc(C)cc3C)o2)sc(C)c1C -0.54%
CC(C)(C)c1cc(C(=O)NN)n(Cc2ccc(Cl)cc2Cl)n1 3.29%
CC(C)(C)CN1C(=O)C(=O)NC[C@H]1Cc1cccc2ccccc12 3.22%
COc1ccc(-c2nn(-c3ccccc3)cc2/C=C\C(=O)N2CCOCC2)cc1[N+](=O)[O-] 1.3%
C/C(=N\OCC(=O)O)c1ccc(Cl)cc1 1.37%
CCCc1c(C(=O)Nc2ccc(F)cc2)cnn1-c1ccccc1 2.37%
CNc1ccc(NC(C)=O)cc1[N+](=O)[O-] -0.25%
CC(NC(=O)C(=O)NN=C1CCC(C(C)(C)C)CC1)c1ccccc1 (stereo not given) 2.57%
O=C(Cc1c[nH]c2ccccc12)OCCOC(=O)Cc1c[nH]c2ccccc12 0.18%
Cc1cc(C)cc(NC(=O)COC(=O)c2cc(C)oc2C)c1 -0.87%
COC(=O)/C=C(\Oc1ccccc1)C1(O)CCCCC1 3.79%
CCn1c(=O)c([N+](=O)[O-])c(NCc2ccc3c(c2)OCO3)c2ccccc21 -2.34%
CC(Nc1nc(N2CCN(CCO)CC2)nc2ccccc12)c1ccccc1 (stereo not given) 1.5%
O=C(CN1CCN(c2ccc(O)cc2)CC1)Nc1cc(S(=O)(=O)N2CCOCC2)ccc1Cl 18.9%
Cc1nc(Cl)c(C#N)c2c1CCCC2 5.36%
CCNC(=S)N1CCN(CCN=CC2=C(O)CC(C)(C)CC2=O)CC1 2.72%
CCC(C)(C)NC(=O)CN(C(=O)C(=O)Nc1ccc2c(c1)OCCO2)C(C)(C)CC 1.1%
CCOC1CS(=O)(=O)CC1OCC (stereo not given) -1.77%
COc1ccc(C(=O)Cn2nnc(-c3ccc(N4CCOCC4)cc3)n2)cc1OC -9.64%
Cc1cccc(N(C)C(=O)c2cc3c(=O)[nH]c4ccc(C)cc4c3s2)c1 -9.17%

inhibition, active:
O=c1[nH]nc(CSCc2ccccc2Cl)[nH]1 37.7%
O=C(OCC(=O)c1c[nH]c2ccccc12)c1cccc(O)c1 49.4%
CC(NC(=S)NNS(=O)(=O)c1ccc(C(C)(C)C)cc1)c1ccccc1 (stereo not given) 96.5%
CC(C)(C)NC(=O)C(=O)NN=C1CCCCCCC1 39.2%
CCOC(=O)N1CCN(C(c2cccnc2)c2ccc3cccnc3c2O)CC1 (stereo not given) 41.4% [fluorescence artefact?]
CN(C(=O)COC(=O)c1cc(-c2ccco2)nc2ccccc12)C1CCS(=O)(=O)C1 (stereo not given) 42.4%
COc1ccc(NC(=S)NC2CCS(=O)(=O)C2)cc1 (stereo not given) 49.7%
COC(=O)[C@@H]1C[C@@]2(O)[C@@H](O)[C@@H](O)[C@@H](O)C[C@H]2N1Cc1ccc(C)s1 96%

From PubChem BioAssay AID782 (Emory University Molecular Libraries Screening Center, 2007)
